# Reference: PubChem BioAssay AID1159580 (chemical genetic matrix, 2015)
# Values joined by “and” are separate entries in the source; they are usually repeats but may differ in a detail not shown here. Equal values may be shown once. Among all 5,500 compounds or so, about 2,000 (36%) were called active. Inconclusive results (about 18%) are left out. Some of the results follow. Unmarked numbers belong to inactive results. No stated cut-off is given here; in the data, active means normalized growth mostly below about 0.91 (no sharp cut-off); inconclusive means no clear call, values can overlap the other calls; inactive means mostly above about 0.92.
# Assay: chemical genetic growth profiling, strain panel (AID 1159580);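 further: tested at 20 µM; growth read once vehicle control cultures reached saturation at 30 °C; 1 = growth at the plate median or of vehicle wells; lower values mean less growth of the strain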
# Details: growth OD
smiles,measurement,setting,value
CC(C)OC(=O)Nc1cccc(Cl)c1,normalized growth,"S. cerevisiae deletion strains, locus YAL013W, strain DEP1, hits give low values",0.988
same,normalized growth,"S. cerevisiae deletion strains, locus YBR021W, strain FUR4, hits give low values",0.821 (active)
same,normalized growth,"S. cerevisiae deletion strains, locus YBR229C, strain ROT2, hits give low values",0.979
same,normalized growth,"S. cerevisiae deletion strains, locus YCL029C, strain bik1, hits give low values",0.991
same,normalized growth,"S. cerevisiae deletion strains, locus YDL035C, strain GPR1, hits give low values",0.966
same,normalized growth,"S. cerevisiae deletion strains, locus YDL074C, strain BRE1, hits give low values",0.899
same,normalized growth,"S. cerevisiae deletion strains, locus YDL101C, strain DUN1, hits give low values",0.986
same,normalized growth,"S. cerevisiae deletion strains, locus YDL134C, strain PPH21, hits give low values",0.973
same,normalized growth,"S. cerevisiae deletion strains, locus YDL185W, strain tfp1, hits give low values",0.997
same,normalized growth,"S. cerevisiae deletion strains, locus YDL192W, strain arf1, hits give low values",0.995
same,normalized growth,"S. cerevisiae deletion strains, locus YDR101C, strain arx1, hits give low values",0.984
same,normalized growth,"S. cerevisiae deletion strains, locus YDR150W, strain NUM1, hits give low values",0.992
same,normalized growth,"S. cerevisiae deletion strains, locus YDR162C, strain NBP2, hits give low values",0.979
same,normalized growth,"S. cerevisiae deletion strains, locus YDR318W, strain mcm21, hits give low values",0.978
same,normalized growth,"S. cerevisiae deletion strains, locus YDR388W, hits give low values",0.989
same,normalized growth,"S. cerevisiae deletion strains, locus YDR502C, strain sam2, hits give low values",0.973
same,normalized growth,"S. cerevisiae deletion strains, locus YEL061C, strain CIN8, hits give low values",0.992
same,normalized growth,"S. cerevisiae deletion strains, locus YER110C, hits give low values",0.986
same,normalized growth,"S. cerevisiae deletion strains, locus YER155C, strain BEM2, hits give low values",0.987
same,normalized growth,"S. cerevisiae deletion strains, locus YER167W, strain BCK2, hits give low values",0.949
same,normalized growth,"S. cerevisiae deletion strains, locus YGL078C, strain dbp3, hits give low values",0.997
same,normalized growth,"S. cerevisiae deletion strains, locus YGL086W, strain mad1, hits give low values",0.995
same,normalized growth,"S. cerevisiae deletion strains, locus YGL248W, strain PDE1, hits give low values",0.962
same,normalized growth,"S. cerevisiae deletion strains, locus YGR078C, strain PAC10, hits give low values",0.955
same,normalized growth,"S. cerevisiae deletion strains, locus YGR135W, strain pre9, hits give low values",0.969
same,normalized growth,"S. cerevisiae deletion strains, locus YGR229C, strain SMI1, hits give low values",0.941
same,normalized growth,"S. cerevisiae deletion strains, locus YGR252W, strain gcn5, hits give low values",0.752 (active)
same,normalized growth,"S. cerevisiae deletion strains, locus YHR030C, strain SLT2, hits give low values",0.983 and 1.01
same,normalized growth,"S. cerevisiae deletion strains, locus YHR079C, strain IRE1 (second series), hits give low values",0.973
same,normalized growth,"S. cerevisiae deletion strains, locus YHR079C, strain IRE1, hits give low values",0.975
same,normalized growth,"S. cerevisiae deletion strains, locus YHR094C, strain hxt1, hits give low values",0.988
same,normalized growth,"S. cerevisiae deletion strains, locus YHR129C, strain ARP1, hits give low values",0.993
same,normalized growth,"S. cerevisiae deletion strains, locus YHR200W, strain rpn10, hits give low values",0.985
same,normalized growth,"S. cerevisiae deletion strains, locus YIL066C, strain RNR3, hits give low values",0.905
same,normalized growth,"S. cerevisiae deletion strains, locus YIL073C, strain SPO22, hits give low values",0.895
same,normalized growth,"S. cerevisiae deletion strains, locus YIL125W, strain kgd1, hits give low values",0.992
same,normalized growth,"S. cerevisiae deletion strains, locus YIR030C, strain dcg1, hits give low values",0.981
same,normalized growth,"S. cerevisiae deletion strains, locus YJL095W, strain BCK1, hits give low values",0.976 and 1
same,normalized growth,"S. cerevisiae deletion strains, locus YJL134W, strain LCB3, hits give low values",1.01
same,normalized growth,"S. cerevisiae deletion strains, locus YJL168C, strain set2, hits give low values",0.987
same,normalized growth,"S. cerevisiae deletion strains, locus YJL187C, strain SWE1 (second series), hits give low values",0.99
same,normalized growth,"S. cerevisiae deletion strains, locus YJR043C, strain POL32, hits give low values",1.07
same,normalized growth,"S. cerevisiae deletion strains, locus YJR066W, strain TOR1, hits give low values",0.937
same,normalized growth,"S. cerevisiae deletion strains, locus YJR075W, strain HOC1, hits give low values",0.994
same,normalized growth,"S. cerevisiae deletion strains, locus YKL009W, strain mrt4, hits give low values",0.954
same,normalized growth,"S. cerevisiae deletion strains, locus YKL068W, hits give low values",0.997
same,normalized growth,"S. cerevisiae deletion strains, locus YKL085W, strain MDH1 (second series), hits give low values",0.991
same,normalized growth,"S. cerevisiae deletion strains, locus YKL085W, strain MDH1, hits give low values",0.991
same,normalized growth,"S. cerevisiae deletion strains, locus YKL190W, strain CNB1, hits give low values",0.98
same,normalized growth,"S. cerevisiae deletion strains, locus YKR001C, strain vps1, hits give low values",0.958
same,normalized growth,"S. cerevisiae deletion strains, locus YLR039C, strain RIC1, hits give low values",0.951
same,normalized growth,"S. cerevisiae deletion strains, locus YLR058C, strain SHM2, hits give low values",0.987
same,normalized growth,"S. cerevisiae deletion strains, locus YLR102C, strain apc9, hits give low values",0.987
same,normalized growth,"S. cerevisiae deletion strains, locus YLR113W, strain HOG1, hits give low values",0.87
same,normalized growth,"S. cerevisiae deletion strains, locus YLR262C, strain YPT6, hits give low values",0.888
same,normalized growth,"S. cerevisiae deletion strains, locus YLR268W, strain sec22, hits give low values",0.99
same,normalized growth,"S. cerevisiae deletion strains, locus YLR330W, strain CHS5, hits give low values",0.995
same,normalized growth,"S. cerevisiae deletion strains, locus YLR342W, strain FKS1 (second series), hits give low values",0.944
same,normalized growth,"S. cerevisiae deletion strains, locus YLR371W, strain rom2, hits give low values",0.974
same,normalized growth,"S. cerevisiae deletion strains, locus YLR418C, strain cdc73, hits give low values",0.828 (active)
same,normalized growth,"S. cerevisiae deletion strains, locus YML016C, strain PPZ1, hits give low values",0.993
same,normalized growth,"S. cerevisiae deletion strains, locus YML032C, strain rad52, hits give low values",0.936
same,normalized growth,"S. cerevisiae deletion strains, locus YML124C, strain tub3, hits give low values",0.985
same,normalized growth,"S. cerevisiae deletion strains, locus YMR078C, strain ctf18, hits give low values",0.935
same,normalized growth,"S. cerevisiae deletion strains, locus YMR223W, strain ubp8, hits give low values",0.959
same,normalized growth,"S. cerevisiae deletion strains, locus YMR263W, strain SAP30, hits give low values",0.988
same,normalized growth,"S. cerevisiae deletion strains, locus YMR307W, strain GAS1, hits give low values",0.891
same,normalized growth,"S. cerevisiae deletion strains, locus YNL067W, strain RPL9B, hits give low values",0.301 (active)
same,normalized growth,"S. cerevisiae deletion strains, locus YNL128W, strain TEP1, hits give low values",1.01
same,normalized growth,"S. cerevisiae deletion strains, locus YNL153C, strain GIM3, hits give low values",0.999
same,normalized growth,"S. cerevisiae deletion strains, locus YNL183C, strain NPR1, hits give low values",0.94
same,normalized growth,"S. cerevisiae deletion strains, locus YNL233W, strain BNI4, hits give low values",1
same,normalized growth,"S. cerevisiae deletion strains, locus YNL250W, strain rad50, hits give low values",0.955
same,normalized growth,"S. cerevisiae deletion strains, locus YNL271C, strain bni1, hits give low values",0.976
same,normalized growth,"S. cerevisiae deletion strains, locus YNL298W, strain CLA4, hits give low values",0.998
same,normalized growth,"S. cerevisiae deletion strains, locus YNL307C, strain MCK1, hits give low values",0.863 (active)
same,normalized growth,"S. cerevisiae deletion strains, locus YNL322C, strain KRE1, hits give low values",1
same,normalized growth,"S. cerevisiae deletion strains, locus YNR052C, strain pop2, hits give low values",0.985
same,normalized growth,"S. cerevisiae deletion strains, locus YOL006C, strain TOP1, hits give low values",0.712
same,normalized growth,"S. cerevisiae deletion strains, locus YOL012C, strain htz1",0.915
same,normalized growth,"S. cerevisiae deletion strains, locus YOL147C, strain pex11, hits give low values",0.98
same,normalized growth,"S. cerevisiae deletion strains, locus YOR061W, strain CKA2, hits give low values",0.992
same,normalized growth,"S. cerevisiae deletion strains, locus YOR069W, strain VPS5, hits give low values",0.996
same,normalized growth,"S. cerevisiae deletion strains, locus YOR136W, strain idh2, hits give low values",0.977
same,normalized growth,"S. cerevisiae deletion strains, locus YOR144C, strain elg1, hits give low values",0.987
same,normalized growth,"S. cerevisiae deletion strains, locus YOR184W, strain ser1, hits give low values",0.906
same,normalized growth,"S. cerevisiae deletion strains, locus YOR231W, strain MKK1, hits give low values",0.985
same,normalized growth,"S. cerevisiae deletion strains, locus YOR316C, strain cot1, hits give low values",0.995
same,normalized growth,"S. cerevisiae deletion strains, locus YPL055C, strain LGE1, hits give low values",0.955
same,normalized growth,"S. cerevisiae deletion strains, locus YPL241C, strain CIN2, hits give low values",0.994
same,normalized growth,"S. cerevisiae deletion strains, locus YPL256C, strain CLN2, hits give low values",0.992
same,normalized growth,"S. cerevisiae deletion strains, locus YPR119W, strain clb2, hits give low values",0.986
same,normalized growth,"S. cerevisiae deletion strains, locus YPR141C, strain kar3, hits give low values",0.995
same,normalized growth,"S. cerevisiae deletion strains, locus YPR163C, strain tif3, hits give low values",0.983
same,normalized growth,"S. cerevisiae deletion strains, locus YPR167C, strain met16, hits give low values",0.986
same,normalized growth,"S. cerevisiae deletion strains, strain wtn01, hits give low values",0.976
same,normalized growth,"S. cerevisiae strains, strain wild type, hits give low values",0.997
